Compounds with a hit are over-represented: about 1.8% of the library has one in this group of screens.
DUSP3 inh = inhibitors of human VHR1 phosphatase (DUSP3); P51452; recombinant VHR phosphatase, pNPP absorbance; inhibition, % at 13.3 µM; actives 0.52% (n = 290,000); AID 1654; in the data active = inhibition above about 50%
Target sequence (P51452 whole entry, looked up): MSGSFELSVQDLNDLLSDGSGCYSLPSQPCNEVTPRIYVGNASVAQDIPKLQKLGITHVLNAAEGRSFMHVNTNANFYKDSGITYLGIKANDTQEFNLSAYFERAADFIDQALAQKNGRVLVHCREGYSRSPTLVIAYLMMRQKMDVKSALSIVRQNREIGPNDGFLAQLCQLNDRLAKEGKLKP
RN4220 kill = kills Staphylococcus aureus RN4220; S. aureus RN4220 growth, OD600, 16 h; inhibition, % (test concentration not listed); actives 0.33% (n = 330,000); AID 1259311; in the data active = inhibition above about 85%
PrPC TRFRET = reduces human prion protein on the cell surface. inhibition, % at 13.8 µM. actives 0.43% (n = 370,000). AID 720596. cell surface PrPC, TR-FRET read-out; in the data active = inhibition above about 24%
PfHsp40 rescue = restores yeast growth despite PfHsp40 toxicity; S. cerevisiae expressing PfHsp40, growth rescue, ATP luminescence; growth rescue, % at 12.5 µM; actives 0.68% (n = 340,000); in the data active = growth rescue above about 28%, passing the limit was not always enough;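 also: yeast W303a lacking pdr1 and pdr3 grown in galactose medium; growth measured after three days at 30 °C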
ugtP null kill = growth inhibition of S. aureus ugtP deletion strain. S. aureus RN4220 ugtP deletion, OD600 growth, 16 h. growth inhibition, % (no concentration beside the values). actives 0.54% (n = 330,000); in the data active = growth inhibition above about 68%
Hits are given with their value; i = inactive; nt = no result shown.

SMILES	DUSP3 inh	RN4220 kill	PrPC TRFRET	PfHsp40 rescue	ugtP null kill
COc1ccc(NN=C(C(C)=O)N2CCCc3ccccc32)cc1	nt	i	nt	nt	i
C=C1C(=O)OC2CC1C(O)CC(C)=CCCC(C)=CC(O)CC2C (stereo not given)	nt	nt	33	i	nt
Cc1ccc(C)c(N2C(=O)CSC2=NNC(=O)c2ccccc2Cl)c1	nt	i	nt	nt	i
COC(=O)C1C(=O)C=C(Nc2ccc(F)cc2)CC1c1ccc(OC)cc1 (stereo not given)	i	i	i	i	i
CCN1CCN(CC(=O)Nc2cc(S(=O)(=O)N3CCCCC3)ccc2Cl)CC1	nt	i	i	56	i
CCN(CC)C(=O)CSc1nc(-c2cccs2)cc(-c2cccs2)c1C#N	i	i	i	i	i
COC(=O)c1ccc2cc(OC)cc([N+](=O)[O-])c2n1	nt	nt	i	37	nt
NCCCCC1CNC(=O)C(=O)N1CCc1cc(C(F)(F)F)cc(C(F)(F)F)c1 (stereo not given)	nt	i	nt	nt	i
COc1ccc(N(CC(=O)Nc2cccc(C(F)(F)F)c2)S(=O)(=O)c2c(C)[nH]c(=O)[nH]c2=O)cc1	i	i	i	i	i
COc1ccc(S(=O)(=O)N(CC(=O)NN=Cc2cccs2)c2ccc(C)cc2)cc1OC	nt	i	nt	nt	i
CSc1ccc(S(=O)(=O)Nc2c(C)cccc2C)cc1	i	i	i	i	i
CCOC(=O)c1sc2ncn(N=CN(C)C)c(=O)c2c1C	nt	i	nt	nt	i
CN(CCOC(=O)C1c2ccccc2Oc2ccccc21)C(C)(C)C	i	i	nt	i	i
O=C(NN=Cc1ccco1)c1ccc(C(=O)NN=Cc2ccco2)o1	nt	i	nt	nt	i
O=C(CSc1ccc(Cl)cc1)NN=Cc1ccc([N+](=O)[O-])o1	nt	i	nt	nt	99.8
Cc1ccccc1OCC(=O)Nn1c(COc2ccccc2)nc2ccccc2c1=O	i	110.5	i	i	98.6
CC(=NCCO)c1c(O)n(C2CCCCC2)c(=O)[nH]c1=O	i	i	i	i	i
Cc1ccccc1COC(=O)CNC(=O)c1sc2ccccc2c1Cl	nt	i	i	i	i
COc1ccccc1-c1nnc(NC(=O)c2ccc(S(=O)(=O)N(C)Cc3ccccc3)cc2)o1	i	109.9	nt	nt	99.0
COc1ccc(CNc2ncnc3sccc23)cc1	i	i	i	865.3	i
Cc1ccc(S(=O)(=O)N2CN(Cc3ccco3)c3nc4ccccc4nc32)cc1	i	i	i	i	i
Cc1cc(C)c(C)c(OCCNCc2ccccc2)c1	52	i	i	i	i
CNCC(Cc1ccccc1)NCC(CC1CCCCC1)NCCCc1ccccc1 (stereo not given)	nt	84.5	nt	nt	i
CS(=O)(=O)N(CC(=O)NCC1CCCO1)c1cccc([N+](=O)[O-])c1 (stereo not given)	56.3	i	i	i	i
O=c1c2ccccc2nc(COc2ccccc2)n1N=Cc1cc([N+](=O)[O-])ccc1O	nt	i	nt	nt	i
SMILES	DUSP3 inh	RN4220 kill	PrPC TRFRET	PfHsp40 rescue	ugtP null kill
Cc1c(C=NNC(=O)CNc2ccccc2)c2ccccn2c1C(=O)c1ccccc1	nt	i	nt	nt	i
CCOc1ccc(/C=C/C(=O)c2cc(Br)ccc(=O)c2O)cc1	i	i	i	i	90
O=C1c2ccccc2C(=O)N1CCSc1ccccc1	55	i	nt	i	i
c1cc2c(cc1C1CCCCC1)c1c3n2CCCNC3CCC1 (stereo not given)	i	88.6	i	i	87.1
CCOC(=O)c1cn(C2CC2)c2c(F)c(NCCCN(C)C)c(F)cc2c1=O	nt	i	i	i	i
O=C1NC(=S)S/C1=C/c1ccc(N2CCOCC2)o1	i	i	nt	i	i
CCCC=C1CCCOC(C(=O)NCc2ccc(C)o2)(C(F)(F)F)C1 (stereo not given)	nt	i	nt	nt	i
COC(=O)C1=C(c2cccc(OCc3ccccc3)c2)CC2CCC1N2C(=O)NCc1cccc(OC)c1 (stereo not given)	nt	i	nt	nt	i
CC(CC(=O)NCCN1CCOCC1)=NNC(=O)c1ccncc1	nt	i	nt	nt	i
Cc1ccc(C=C2C(=O)NC(=O)N(CCc3ccc(F)cc3)C2=O)o1	nt	i	nt	nt	i
Cc1ccc(-c2nc3ccc(Br)cn3c2Cc2cccc(Cl)c2)cc1	nt	nt	i	nt	nt
CCc1nnc(NC(=O)c2ccc(S(=O)(=O)N(C)Cc3ccccc3)cc2)o1	i	i	i	i	i
O=C(CNc1cccc2ccccc12)NN=Cc1ccc([N+](=O)[O-])o1	nt	99.4	nt	nt	100.2
CCCn1c(=O)c(C(=O)NCCc2ccc(OC)c(OC)c2)c(O)c2ccccc21	i	i	i	191.8	i
COc1cccc(/C=C2/SC(=S)N(CC(=O)NNC(=O)c3ccccc3O)C2=O)c1	i	i	i	154.8	i
CCn1ncc(C=NNC(=O)c2csc3ccccc23)c1C	nt	i	nt	nt	i
CC#CCN1c2ccccc2[C@]23CC(C(=O)OC)N(C(=O)NC(C)(C)C)C2=NC(C(=O)OC)=C(C(=O)OC)C13 (stereo not given in full)	nt	i	nt	nt	i
O=C(OCC(=O)C12CC3CC(CC(C3)C1)C2)c1ccc(O)cc1	nt	i	i	425	i
CCOCCCNC(=S)N1CCCN(c2nc3cc(C)c(C)cc3cc2C#N)CC1	52.0	i	i	i	i
COC(=O)C1=C(c2cccc(OC)c2OC)CC2CCC1N2C(=O)NCC1CC1 (stereo not given)	nt	i	nt	nt	i
Cc1cc(C(=O)N/N=C/c2cc(Br)cc([N+](=O)[O-])c2O)c2ccccc2n1	i	nt	i	184.1	nt
CCCCCCCC(=O)NNC(=O)c1c(O)c2ccccc2n(CCC)c1=O	i	97.9	i	i	i
O=C(Nc1cccc([N+](=O)[O-])c1)c1ccc2ccccc2c1O	i	86	i	i	86
Cc1cc(Cl)ccc1OCc1n[nH]c(=S)n1C1CCCCC1	i	i	i	80	i
c1ccc(-c2nc3ccccc3c3nc4ccccc4n23)cc1	51	i	i	i	i
SMILES	DUSP3 inh	RN4220 kill	PrPC TRFRET	PfHsp40 rescue	ugtP null kill
CC(=O)Nc1cccc(-c2cc(-c3c(Cl)cccc3Cl)no2)c1	i	i	i	356.9	i
Cc1cccc(Nc2nc(-c3ccccn3)cs2)n1	i	i	i	512.4	i
O=[N+]([O-])c1ccccc1C=Nn1c(C(F)(F)F)n[nH]c1=S	nt	i	nt	nt	i
COc1ccc(CN(C)C(=O)C2CCN(S(=O)(=O)c3cccs3)CC2)cc1F	nt	i	i	69	i
Cc1nc(S(=O)(=O)c2ccc(Cl)cc2)c(N(C)C)o1	52.7	i	i	i	i
O=C(CN1C(=O)/C(=C/c2ccccc2)SC1=S)NNC(=O)c1ccccc1O	i	i	i	i	i
O=C(C=Cc1ccc(Cl)c([N+](=O)[O-])c1)Nc1cccc(NC(=O)c2ccco2)c1	nt	i	nt	nt	i
CCCCCCCCCCCCCCCC(=O)OC(CC(=O)O)C[N+](C)(C)C (stereo not given)	nt	i	i	124.7	99.0
O=C1C=C(Nc2ccccc2O)c2ccccc2C1=O	i	i	i	73.6	i
COc1cccc(CNC(=O)c2ccc(CS(=O)(=O)Cc3ccccc3C)o2)c1	57.7	i	i	i	i
COc1cc(C=CCO)cc(OC)c1OC1OC(CO)C(O)C(O)C1O (stereo not given)	nt	i	nt	nt	i
